Compound activity (PubChem BioAssay)
12-LOX inh – Primary qHTS assay for inhibitors of human arachidonate 12S-lipoxygenase (ALOX12): Round 2; Polyunsaturated fatty acid lipoxygenase ALOX12 (Homo sapiens), P18054; purified 12hLO, xylenol orange hydroperoxide absorbance; Potency, µM (doses to about 108 µM), most hits filed as inhibitors; 580,000 tested, 1.1% active; AID 1671190, 2021
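Purified human 12hLO (150 nM final) in 25 mM Hepes, 0.01% Triton X-100, pH 7.0 was preincubated 15 min at room temperature with compound. Then 40 uM arachidonic acid was added, 30 min. Hydroperoxide was read by Fe-XO absorbance ratio 573/405 nm.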
KCNH2 WT inh – qHTS for Inhibitors of KCHN2 3.1: Wildtype qHTS. AID 720551, 2013. activity change, % at 1.84 µM. 340,000 tested, 0.37% active. U2OS, BacMam KCNH2, thallium flux FluxOr; hits give low values;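 active means maximum activity change below -70%; inconclusive means maximum activity change between -70% and -50%; inactive means maximum activity change above -50%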
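U2OS cells were transduced with wild-type KCNH2 virus (2.03 x 10^8 / mL) for 4 h at room temperature, then cultured overnight at 37 C. Thallium flux was read with FluxOr dye. Rate constants were normalized to DMSO controls.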
AT treatment – qHTS Assay for Identifying a Potential Treatment of Ataxia-Telangiectasia | 320,000 tested, 0.19% active | Potency, µM (top dose mostly 57.5 µM), most hits filed as activators | F2112 A-T fibroblasts, KAP-1 phosphorylation AlphaLISA; neocarzinostatin DNA damage 30 min before lysis; further: nearly all actives have a fitted effect of over 45% in size
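hTERT-immortalized A-T patient fibroblasts (F2112), 500 cells/well in OPTI-MEM, 1% FBS, got compounds for 60 min, then NCS for 30 min at 37C. Lysates were then assayed for phospho-KAP-1 by AlphaLISA (anti-pKAP1 donor, anti-KAP1 acceptor beads), 6 hr at 25C.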
KCNH2 3.1 inh – qHTS for Inhibitors of KCHN2 3.1: Mutant qHTS | Potassium voltage-gated channel subfamily H member 2, brain isoform KCNH2 3.1 (human) | U2OS KCNH2 3.1, thallium flux FluxOr; hits give low values | activity change, % (tested at about 1.8 µM) | 340,000 tested, 0.95% active | AID 720553, 2013;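 active means maximum activity change below -70%; inconclusive means maximum activity change from -70% to -50%; inactive means maximum activity change above -50%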;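 further: thallium influx rate constant from kinetic fluorescence after stimulation buffer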
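Steps: virus added to U2OS suspension (4 h, RT, dark); medium with 10% FBS added, cells plated, 37 C overnight; FluxOr/Red40 loading buffer 45 min RT; stimulation buffer, 2 min kinetic read; rate constant normalized.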
A number is an active result; – = inactive; ? = inconclusive; · = not tested or not shown; [ ] = another dose, or the depositor's remark. A selection: hits, their analogues and other compounds. The true share with any hit is near 1.8%. Unless noted, the call rests on the fitted dose curve; in most records, active means well fitted curve in the direction sought with a large enough effect; inconclusive means small, poorly fitted or top-dose-only effect, or another doubt; inactive means no such curve, though single readings can be large; an effect the other way counts as inactive or inconclusive.

SMILES	12-LOX inh	KCNH2 WT inh	AT treatment	KCNH2 3.1 inh
S=c1[nH]nc(-c2ccccc2)n1C1C=CCCC1 (stereo unspecified)	44.7µM	–	–	–
COc1cccc(C2C(C(=O)c3ccc(C)o3)=C(O)C(=O)N2c2cc(C)on2)c1 (stereo unspecified)	50µM	–	–	–
CCn1c(N)[n+](CC(=O)Nc2ccc(SC(F)F)cc2)c2ccccc21	?	–	–	-92
NC(=O)C1CCCCN1C(=O)c1nn(-c2ccccc2)c(=O)c2ccccc12 (stereo unspecified)	–	·	·	·
CC1=NN(c2ccccc2)C(=O)/C1=C/c1ccc(Cl)cc1	6.3µM	–	–	–
COc1ccccc1/C=C/C=N/n1c(-c2cc(-c3ccccc3)n[nH]2)n[nH]c1=S	10µM	–	–	–
Clc1ccc(Nc2ncnc3c2cnn3-c2ccccc2)cc1	25.1µM	–	–	–
OCCC1CN(Cc2ccc(F)cc2)CCN1CCc1ccccc1 (stereo unspecified)	–	–	–	-79.3
COc1ccc(-c2cc3ccc(OS(=O)(=O)c4ccccc4)cc3oc2=O)cc1OC	–	·	·	·
CCN1C(=NCCc2ccc(Br)cc2)N[C@@H](c2ccccc2)[C@H](C(=O)OC)[C@H]1C	45µM	–	–	-79
CCOc1cccc(CNC(=O)[C@H]2CCC[C@H]2NC(=O)c2ccc(OC)cc2)c1	–	·	·	·
CN(CCC#N)c1ccc(/C=N/NC(N)=S)cc1	18µM	·	·	·
CCCNC(=O)c1cc(-c2ccccc2OC(C)C)nc2ccccc12	–	·	·	·
Cc1c(-c2cccc(Cl)c2)nc2ccccc2c1C(=O)NC1CCCc2ccccc21 (stereo unspecified)	–	·	·	·
Nn1c(SCc2cccc(F)c2)nnc1-c1cccnc1	?	–	–	–
CC1(C(=O)OCC(=O)Nc2nc(-c3ccc(F)c(F)c3)cs2)CC1(Cl)Cl (stereo unspecified)	56µM	–	–	–
COc1ccc(O)c(O)c1/C=C1\[C@@H](C)CCC2C(C)(C)CCC[C@]12C (stereo partly specified)	2.2µM	·	·	·
CC(=O)Nc1ccc(-c2csc(Nc3ccc(O)c(C(=O)O)c3)n2)cc1	39.8µM	·	·	·
O=C(Nc1ccccc1N1CCCCC1)c1ccccc1F	–	–	28.2µM	–
CCOC(=O)N1CCN(C(=O)c2ccc(N3CC4CC(C3)c3cccc(=O)n3C4)c(NC(=O)c3ccc(F)cc3)c2)CC1 (stereo unspecified)	–	-162.9	–	–
C[C@H](NC(=O)c1nc[nH]c1C(=O)N[C@@H](Cc1ccccc1)C(=O)OC(C)(C)C)C(=O)OC(C)(C)C	–	–	–	–
CCOc1cc(CNc2ccc3c(c2)CCC3)ccc1O	–	–	–	–
COc1ccc(NS(=O)(=O)c2cccc(C(=O)Nc3ccccc3C(=O)O)c2)cc1	?	–	–	–
O=c1c(-c2ccccc2)c1-c1ccccc1	–[22.9 µM]	·	·	·
O=C(OCc1ccc([N+](=O)[O-])cc1)c1cc([N+](=O)[O-])ccc1N1CCOCC1	–	-106	–	-89
SMILES	12-LOX inh	KCNH2 WT inh	AT treatment	KCNH2 3.1 inh
CC(=O)C1=C(C)N(Cc2ccccc2)C(=O)N[C@H]1c1cccc(F)c1	–	–	·	–
O=C(C1=C(c2ccccc2)SCCO1)N(Cc1cccs1)C1CCS(=O)(=O)C1 (stereo unspecified)	–	·	·	·
COc1ccc(N2CCN(CC(O)COc3ccc(C)c(C)c3)CC2)cc1 (stereo unspecified)	?	–	–	?
Cc1ccc(Cl)cc1NC(=O)c1nc2ccccc2nc1N1CCCCC1	–	·	·	·
CC(=O)C1=C(C)N(Cc2ccc(Br)cc2)C(=S)NC1c1cccc(F)c1 (stereo unspecified)	44.7µM	·	·	·
CC(C)Oc1ccc(/C=N/NC(N)=S)cc1	?	–	–	–
O=C(/C=C/c1ccc(Cl)cc1Cl)Nc1ccccc1C(F)(F)F	–	·	·	·
Cc1cc(C)n2nc(C(=O)N3CCN4C(=O)CN(C)C(=O)C4C3)cc2n1 (stereo unspecified)	–	·	·	·
Cn1c(-c2ccc(Br)cc2)cnc1NCc1ccc(C#N)cc1	2.5µM	–	–	–
Cc1ccc(NNC(N)=S)cc1Cl	28.2µM	–	–	–
Cc1csc2c(N3CCN(C(=O)Nc4ccc(OC(F)(F)F)cc4)CC3)ncnc12	?	–	–	-92
Cn1c(-c2ccccc2)cnc1NCc1ccccc1	?	–	–	–
O=C(C1CCC1)N1CCC2(CC1)CC(N(Cc1ccccc1)C1CC1)CCO2 (stereo unspecified)	–	·	·	·
CCN1C(=NCCc2ccc([N+](=O)[O-])cc2)N[C@@H](c2ccccc2)[C@H](C(=O)OC)[C@H]1C	–	–	–	-93
CN(CCc1ccccc1)C(=O)c1ccc(NC(=O)Cc2ccc(NC(=O)C3CCN(C(=O)C4CCCC4)CC3)cc2)cc1	?	–	·	–
Cc1cccc(NC(=S)NCCc2ccccc2)n1	20µM	–	–	–
Cc1c(C(=O)NCCSCc2ccccc2)cccc1[N+](=O)[O-]	–	–	–	-77
CC(=C/c1ccccc1)/C=N/n1c(-c2ccncc2)n[nH]c1=S	13µM	–	–	–
O=C(Cc1ccc(F)cc1)NC1CCCCCC1	–	–	–	-87
O=C(O)c1cccc(-n2cccc2/C=C2/NC(=O)N(c3cccc(Cl)c3)C2=O)c1	–	–	–	–
CSc1ccc(C2Nc3cccc4cccc(c34)N2)cc1	?	–	–	–
Nc1nc2c(s1)C(c1c(Cl)cccc1Cl)CC(=O)N2 (stereo unspecified)	14µM	·	·	·
COCCn1c(SC(C)C(=O)NC2CCCCCC2)nnc1-c1cccc(C)c1 (stereo unspecified)	–	·	·	·
Cn1cc(CN2CCC(n3nccc3NC(=O)c3ccccc3Cl)CC2)cn1	–	–	–	–
OCCCNC(=S)Nc1ccc(Cl)cc1	50µM	·	·	·
SMILES	12-LOX inh	KCNH2 WT inh	AT treatment	KCNH2 3.1 inh
COCCNC(=O)c1ccc(N2CC3CC(C2)c2cccc(=O)n2C3)c(NC(=O)c2ccc(F)cc2)c1 (stereo unspecified)	–	–	–	–
Cc1ccc(S(=O)(=O)N(C)c2ccc3ccccc3c2)cc1	–	–	–	-148
CCOc1cc(/C=C/C(=O)c2ccccc2Cl)cc(Cl)c1O	35.5µM	·	·	·
Cc1cc(C)c2c(=O)cc(C(=O)N(Cc3ccc(C(C)C)cc3)C3CCS(=O)(=O)C3)oc2c1 (stereo unspecified)	–	·	·	·
OCCCNC(=S)Nc1ccc(Nc2ccccc2)cc1	?	–	–	–
c1ccc(C[C@H]2CN=C(Nc3ccccc3)N2CCC2CCCC2)cc1	–	–	–	-94
